Test results from PubChem BioAssay (NCI).
Compounds without any hit were thinned out: in the full panel of roughly 79,000, 15% have a hit. Unmarked numbers belong to inactive results. The source made the active and inactive calls. Rule as the data show it: active = growth inhibition above about 70%; inactive = the rest.

How the values were obtained:
[1] = NCI Yeast Anticancer Drug Screen. Data for the rad52 strain (AID 147);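 also: 0% = growth of vehicle-treated control cultures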; conditions: S. cerevisiae rad52 mutant growth inhibition, hits give high values
Outline: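 Compounds are applied to a genetically defined yeast strain lacking normal DNA damage repair, and inhibition of growth is expressed relative to cultures given vehicle only.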

[2] = NCI Yeast Anticancer Drug Screen. Data for the wt1 strain (AID 149);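 also: 0% = growth of vehicle-treated wt1 cultures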; conditions: S. cerevisiae wt1 strain (SPY 50644) growth inhibition, hits give high values
Outline: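 Compounds are added to wt1 yeast cultures. Growth is then measured. Inhibition is expressed relative to vehicle-treated controls.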

[3] = NCI Yeast Anticancer Drug Screen. Data for the rad50EPP+ strain (AID 151);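 also: 0% = growth of vehicle-treated control cultures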; conditions: S. cerevisiae rad50 mutant strain, hits give high values
Outline: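 Compounds were applied to the rad50EPP+ yeast strain, which bears a defined DNA repair alteration, and growth inhibition was determined relative to vehicle-treated cultures.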

[4] = NCI Yeast Anticancer Drug Screen. Data for the mgt1 strain (AID 153); conditions: S. cerevisiae mgt1 mutant growth inhibition, hits give high values
Outline: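 Strain: mgt1 yeast, one of a set carrying defined DNA damage repair or cell cycle control alterations. Compound-treated growth compared with vehicle.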

[5] = NCI Yeast Anticancer Drug Screen. Data for the rad50 strain (AID 155);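 also: 0% = growth of vehicle-only cultures of the same strain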; conditions: S. cerevisiae rad50 strain growth inhibition, hits give high values
Outline: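 Inhibition values express reduced yeast growth in compound-treated cultures relative to vehicle-treated controls.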

[6] = NCI Yeast Anticancer Drug Screen. Data for the mec2-1 strain (AID 157); conditions: S. cerevisiae mec2-1 strain, hits give high values
Outline: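 Strain: mec2-1 (DNA repair/cell cycle alteration). Compound exposure, then growth measured; inhibition expressed relative to vehicle.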

[7] = NCI Yeast Anticancer Drug Screen. Data for the rad14 strain (AID 159);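 also: 0% = growth of vehicle-treated control cultures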; conditions: S. cerevisiae rad14 strain growth inhibition, hits give high values
Outline: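 A mutant yeast strain defective in DNA damage repair is treated with compound; inhibition of its growth is scored against untreated, vehicle-exposed cultures.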

[8] = NCI Yeast Anticancer Drug Screen. Data for the sgs1 mgt1 strain (AID 161);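 also: 0% = growth of cultures given vehicle only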; conditions: S. cerevisiae sgs1 mgt1 strain, hits give high values
Outline: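 Test agents were incubated with a DNA-repair-mutant yeast strain. Growth was then read and compared against vehicle-treated controls.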

[9] = NCI Yeast Anticancer Drug Screen. Data for the CLN2oe strain (AID 163);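 also: 0% = growth of vehicle-only control cultures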; conditions: S. cerevisiae CLN2oe strain, hits give high values
Outline: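 Growth of a genetically modified yeast strain is measured after compound exposure and compared with cultures given vehicle alone.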

[10] = NCI Yeast Anticancer Drug Screen. Data for the cln2 rad14 strain (AID 165);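 also: 0% = growth equal to vehicle treated cultures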; conditions: S. cerevisiae cln2 rad14 strain, hits give high values
Outline: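 Compounds are applied to the cln2 rad14 yeast strain, and growth is then compared with that of vehicle-treated cultures to give inhibition.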

[11] = NCI Yeast Anticancer Drug Screen. Data for the bub3 strain (AID 167); conditions: S. cerevisiae bub3 mutant strain, hits give high values
Outline: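 Steps: expose the mutant yeast strain to compound; grow alongside vehicle-treated cultures; measure growth; express inhibition against the vehicle cultures.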

[12] = NCI Yeast Anticancer Drug Screen. Data for the wt2 strain (AID 169);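 also: 0% = growth of vehicle-treated yeast cultures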; conditions: S. cerevisiae wt2 strain growth inhibition, hits give high values
Outline: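 This strain belongs to a panel of yeast strains with defined genetic alterations in DNA damage repair or cell cycle control. Compounds are applied, and growth inhibition is measured against vehicle-treated cultures.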

[13] = NCI Yeast Anticancer Drug Screen. Data for the mlh1 strain (AID 171);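 also: 0% = growth of vehicle-treated control cultures of the same strain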; conditions: S. cerevisiae mlh1 strain growth inhibition, hits give high values
Outline: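 Growth of the mutant yeast strain after compound exposure, expressed as inhibition relative to vehicle-only controls.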

[14] = NCI Yeast Anticancer Drug Screen. Data for the sgs1 strain (AID 173);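 also: 0% = growth of vehicle-only control cultures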; conditions: S. cerevisiae sgs1 mutant, hits give high values
Outline: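 Growth of a yeast strain bearing a defined genetic alteration is measured after compound treatment. Inhibition is expressed relative to vehicle-only controls.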

[15] = NCI Yeast Anticancer Drug Screen. Data for the mlh1 rad18 strain (AID 175); conditions: S. cerevisiae mlh1 rad18 strain growth inhibition, hits give high values
Outline: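 Read-out is yeast growth inhibition, calculated against vehicle-only controls. The compound was applied to a strain engineered with DNA damage repair alterations.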

[16] = NCI Yeast Anticancer Drug Screen. Data for the rad18 strain (AID 177); conditions: S. cerevisiae rad18 mutant growth inhibition, hits give high values
Outline: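 Growth of the mutant yeast strain after compound exposure, normalised to vehicle-only cultures.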

[17] = at 5.0 µM (retest, dose inferred, filed as 0.5)
[18] = at 50.0 µM (retest, dose inferred, filed as 5.0)

## CSC(=S)Nc1cc(C)ccn1
[1]; at 1.2 µM
  growth inhibition: -5%
[1]; at 3.7 µM
  growth inhibition: 6%
[1]; at 11.0 µM
  growth inhibition: 37%
[1]; at 33.0 µM
  growth inhibition: 38%
[1]; at 100.0 µM
  growth inhibition: 82% (active)
[2]; at 1.2 µM
  growth inhibition: -9%
[2]; at 3.7 µM
  growth inhibition: -3%
[2]; at 11.0 µM
  growth inhibition: 17%
[2]; at 33.0 µM
  growth inhibition: 32%
[2]; at 100.0 µM
  growth inhibition: 79% (active)
[3]; at 1.2 µM
  growth inhibition: -7%
[3]; at 3.7 µM
  growth inhibition: -15%
[3]; at 11.0 µM
  growth inhibition: 29%
[3]; at 33.0 µM
  growth inhibition: 89% (active)
[3]; at 100.0 µM
  growth inhibition: 91% (active)
[4]; at 1.2 µM
  growth inhibition: -34%
[4]; at 3.7 µM
  growth inhibition: -27%
[4]; at 11.0 µM
  growth inhibition: 37%
[4]; at 33.0 µM
  growth inhibition: 23%
[4]; at 100.0 µM
  growth inhibition: 76% (active)
[5]; at 1.2 µM
  growth inhibition: 12%
[5]; at 3.7 µM
  growth inhibition: 15%
[5]; [17]
  growth inhibition: 60%
[5]; at 11.0 µM
  growth inhibition: 64%
[5]; at 33.0 µM
  growth inhibition: 84% (active)
[5]; [18]
  growth inhibition: 99% (active)
[5]; at 50.0 µM
  growth inhibition: 84.8% (active)
[5]; at 100.0 µM
  growth inhibition: 92% (active)
[6]; at 1.2 µM
  growth inhibition: -19%
[6]; at 3.7 µM
  growth inhibition: -25%
[6]; [17]
  growth inhibition: 52%
[6]; at 11.0 µM
  growth inhibition: 39%
[6]; at 33.0 µM
  growth inhibition: 50%
[6]; [18]
  growth inhibition: 99% (active)
[6]; at 50.0 µM
  growth inhibition: 70.3% (active)
[6]; at 100.0 µM
  growth inhibition: 84% (active)
[7]; at 1.2 µM
  growth inhibition: -26%
[7]; at 3.7 µM
  growth inhibition: -12%
[7]; at 11.0 µM
  growth inhibition: 42%
[7]; at 33.0 µM
  growth inhibition: 24%
[7]; at 100.0 µM
  growth inhibition: 75% (active)
[8]; [17]
  growth inhibition: -11%
[8]; [18]
  growth inhibition: 90% (active)
[8]; at 50.0 µM
  growth inhibition: 81.2% (active)
[9]; at 1.2 µM
  growth inhibition: 20%
[9]; at 3.7 µM
  growth inhibition: 3%
[9]; at 11.0 µM
  growth inhibition: 31%
[9]; at 33.0 µM
  growth inhibition: 26%
[9]; at 100.0 µM
  growth inhibition: 74% (active)
[10]; [17]
  growth inhibition: 39%
[10]; [18]
  growth inhibition: 86% (active)
[10]; at 50.0 µM
  growth inhibition: 83% (active)
[11]; at 1.2 µM
  growth inhibition: -8%
[11]; at 3.7 µM
  growth inhibition: 50%
[11]; [17]
  growth inhibition: 8%
[11]; at 11.0 µM
  growth inhibition: 41%
[11]; at 33.0 µM
  growth inhibition: 30%
[11]; [18]
  growth inhibition: 94% (active)
[11]; at 50.0 µM
  growth inhibition: 86% (active)
[11]; at 100.0 µM
  growth inhibition: 83% (active)
[12]; at 1.2 µM
  growth inhibition: -7%
[12]; at 3.7 µM
  growth inhibition: -13%
[12]; at 11.0 µM
  growth inhibition: 23%
[12]; at 33.0 µM
  growth inhibition: 23%
[12]; at 100.0 µM
  growth inhibition: 70% (active)
[13]; at 1.2 µM
  growth inhibition: 0%
[13]; at 3.7 µM
  growth inhibition: -4%
[13]; at 11.0 µM
  growth inhibition: 54%
[13]; at 33.0 µM
  growth inhibition: 51%
[13]; at 100.0 µM
  growth inhibition: 85% (active)
[14]; at 1.2 µM
  growth inhibition: -11%
[14]; at 3.7 µM
  growth inhibition: -3%
[14]; at 11.0 µM
  growth inhibition: 46%
[14]; at 33.0 µM
  growth inhibition: 52%
[14]; at 100.0 µM
  growth inhibition: 93% (active)
[15]; [17]
  growth inhibition: 50%
[15]; [18]
  growth inhibition: 99% (active)
[15]; at 50.0 µM
  growth inhibition: 83.8% (active)
[16]; at 1.2 µM
  growth inhibition: -23%
[16]; at 3.7 µM
  growth inhibition: -29%
[16]; at 11.0 µM
  growth inhibition: 15%
[16]; at 33.0 µM
  growth inhibition: 39%
[16]; at 100.0 µM
  growth inhibition: 75% (active)

## Cc1cc(O)cc(O)c1N=Nc1ccc([N+](=O)[O-])cc1
[1]; at 1.2 µM
  growth inhibition: 5%
[1]; at 3.7 µM
  growth inhibition: 12%
[1]; at 11.0 µM
  growth inhibition: 11%
[1]; at 33.0 µM
  growth inhibition: 20%
[1]; at 100.0 µM
  growth inhibition: 32%
[2]; at 1.2 µM
  growth inhibition: 12%
[2]; at 3.7 µM
  growth inhibition: 17%
[2]; at 11.0 µM
  growth inhibition: 21%
[2]; at 33.0 µM
  growth inhibition: 51%
[2]; at 100.0 µM
  growth inhibition: 62%
[3]; at 1.2 µM
  growth inhibition: 18%
[3]; at 3.7 µM
  growth inhibition: 12%
[3]; at 11.0 µM
  growth inhibition: 15%
[3]; at 33.0 µM
  growth inhibition: 22%
[3]; at 100.0 µM
  growth inhibition: 21%
[4]; at 1.2 µM
  growth inhibition: 11%
[4]; at 3.7 µM
  growth inhibition: 15%
[4]; at 11.0 µM
  growth inhibition: 23%
[4]; at 33.0 µM
  growth inhibition: 59%
[4]; at 100.0 µM
  growth inhibition: 64%
[5]; at 1.2 µM
  growth inhibition: -6%
[5]; at 3.7 µM
  growth inhibition: 2%
[5]; [17]
  growth inhibition: 47%
[5]; at 11.0 µM
  growth inhibition: -1%
[5]; at 33.0 µM
  growth inhibition: 18%
[5]; [18]
  growth inhibition: 98% (active)
[5]; at 50.0 µM
  growth inhibition: 70.3% (active)
[5]; at 100.0 µM
  growth inhibition: 31%
[6]; at 1.2 µM
  growth inhibition: 7%
[6]; at 3.7 µM
  growth inhibition: 8%
[6]; [17]
  growth inhibition: 54%
[6]; at 11.0 µM
  growth inhibition: 8%
[6]; at 33.0 µM
  growth inhibition: 46%
[6]; [18]
  growth inhibition: 95% (active)
[6]; at 50.0 µM
  growth inhibition: 36.1%
[6]; at 100.0 µM
  growth inhibition: 63%
[7]; at 1.2 µM
  growth inhibition: -18%
[7]; at 3.7 µM
  growth inhibition: -21%
[7]; at 11.0 µM
  growth inhibition: -14%
[7]; at 33.0 µM
  growth inhibition: 38%
[7]; at 100.0 µM
  growth inhibition: 61%
[8]; [17]
  growth inhibition: 3%
[8]; [18]
  growth inhibition: 25%
[8]; at 50.0 µM
  growth inhibition: 46.6%
[9]; at 1.2 µM
  growth inhibition: 24%
[9]; at 3.7 µM
  growth inhibition: 22%
[9]; at 11.0 µM
  growth inhibition: 30%
[9]; at 33.0 µM
  growth inhibition: 42%
[9]; at 100.0 µM
  growth inhibition: 55%
[10]; [17]
  growth inhibition: 24%
[10]; [18]
  growth inhibition: 72% (active)
[10]; at 50.0 µM
  growth inhibition: 72.7% (active)
[11]; at 1.2 µM
  growth inhibition: 4%
[11]; at 3.7 µM
  growth inhibition: 26%
[11]; [17]
  growth inhibition: 16%
[11]; at 11.0 µM
  growth inhibition: 43%
[11]; at 33.0 µM
  growth inhibition: 56%
[11]; [18]
  growth inhibition: 49%
[11]; at 50.0 µM
  growth inhibition: 43.1%
[11]; at 100.0 µM
  growth inhibition: 62%
[13]; at 1.2 µM
  growth inhibition: -10%
[13]; at 3.7 µM
  growth inhibition: -2%
[13]; at 11.0 µM
  growth inhibition: -3%
[13]; at 33.0 µM
  growth inhibition: 23%
[13]; at 100.0 µM
  growth inhibition: 33%
[14]; at 1.2 µM
  growth inhibition: -3%
[14]; at 3.7 µM
  growth inhibition: -2%
[14]; at 11.0 µM
  growth inhibition: 4%
[14]; at 33.0 µM
  growth inhibition: 32%
[14]; at 100.0 µM
  growth inhibition: 47%
[15]; [17]
  growth inhibition: 48%
[15]; [18]
  growth inhibition: 99% (active)
[15]; at 50.0 µM
  growth inhibition: 55.8%
[16]; at 1.2 µM
  growth inhibition: 5%
[16]; at 3.7 µM
  growth inhibition: 3%
[16]; at 11.0 µM
  growth inhibition: 8%
[16]; at 33.0 µM
  growth inhibition: 11%
[16]; at 100.0 µM
  growth inhibition: 32%
